Data reported in PubChem BioAssay (NCI).
The panel holds about 79,000 compounds, 15% with a hit somewhere; the sample as a whole holds those more often. Unmarked numbers belong to inactive results. Activity calls are given as the source filed them. Cut-off read from the data, not from the text of the source: active = growth inhibition above about 70%; inactive = the rest.

Key:
[1] = NCI Yeast Anticancer Drug Screen. Data for the rad50 strain (AID 155);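 note: 0% = growth of vehicle-only cultures of the same strain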; details: S. cerevisiae rad50 strain growth inhibition, stronger effect = higher value
Outline: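 A DNA repair-deficient yeast mutant serves as the test organism; compound-induced growth inhibition is calculated against vehicle-treated cells.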

[2] = NCI Yeast Anticancer Drug Screen. Data for the mec2-1 strain (AID 157); details: S. cerevisiae mec2-1 strain, stronger effect = higher value
Outline: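 Readout is yeast growth inhibition, normalised to vehicle-treated controls, in the mec2-1 strain exposed to compound.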

[3] = NCI Yeast Anticancer Drug Screen. Data for the sgs1 mgt1 strain (AID 161);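 note: 0% = growth of cultures given vehicle only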; details: S. cerevisiae sgs1 mgt1 strain, stronger effect = higher value
Outline: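 Growth of a repair-deficient yeast mutant was monitored after compound treatment and expressed as inhibition relative to vehicle-treated cultures.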

[4] = NCI Yeast Anticancer Drug Screen. Data for the cln2 rad14 strain (AID 165);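 note: 0% = growth equal to vehicle treated cultures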; details: S. cerevisiae cln2 rad14 strain, stronger effect = higher value
Outline: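 Relative to vehicle controls, growth inhibition of compound-treated cln2 rad14 yeast was recorded.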

[5] = NCI Yeast Anticancer Drug Screen. Data for the bub3 strain (AID 167); details: S. cerevisiae bub3 mutant strain, stronger effect = higher value
Outline: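 Inhibition values come from growth of compound-treated mutant yeast normalised to vehicle-treated controls.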

[6] = NCI Yeast Anticancer Drug Screen. Data for the mlh1 rad18 strain (AID 175); details: S. cerevisiae mlh1 rad18 strain growth inhibition, stronger effect = higher value
Outline: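 Test agents were incubated with a yeast strain of defined genotype (DNA damage repair defect). Inhibition of growth was derived by comparison with vehicle-exposed cultures.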

[7] = at 5.0 µM (retest, dose inferred, filed as 0.5)
[8] = at 50.0 µM (retest, dose inferred, filed as 5.0)

| SMILES | growth inhibition [1, 7] | growth inhibition [1, 8] | growth inhibition ([1]; at 50.0 µM) | growth inhibition [2, 7] [%] | growth inhibition [2, 8] | growth inhibition ([2]; at 50.0 µM) | growth inhibition [3, 7] | growth inhibition [3, 8] | growth inhibition ([3]; at 50.0 µM) | growth inhibition [4, 7] | growth inhibition [4, 8] | growth inhibition ([4]; at 50.0 µM) | growth inhibition [5, 7] | growth inhibition [5, 8] | growth inhibition ([5]; at 50.0 µM) | growth inhibition [6, 7] | growth inhibition [6, 8] | growth inhibition ([6]; at 50.0 µM) |
| --- | --- | --- | --- | --- | --- | --- | --- | --- | --- | --- | --- | --- | --- | --- | --- | --- | --- | --- |
| COc1ccc(C(O)/C(=N\NC(N)=S)c2nc3ccc([N+](=O)[O-])cc3[nH]c2=O)cc1OC (configuration not stated) | 4% | 97% (active) | 66.1% | 1 | 99% (active) | 28.2% | 4% | 97% (active) | 20.6% | 1% | 98% (active) | 6.55% | 6% | 98% (active) | 22.7% | 0% | 97% (active) | 52.8% |
| S=C=NCCCCCCN=C=S | 36% | 99% (active) | 99.6% (active) | 41 | 99% (active) | 99.5% (active) | 59% | 99% (active) | 99.3% (active) | 21% | 99% (active) | 99.3% (active) | 58% | 99% (active) | 99.3% (active) | 79% (active) | 99% (active) | 99.2% (active) |
| O=C(NN=C1CCCCC1)c1ccc([N+](=O)[O-])cc1 | -1% | -7% | -0.5% | -17 | -11% | 0.2% | 13% | 9% | 10.6% | -1% | 10% | 37.5% | 19% | 24% | -2.95% | 4% | 7% | 20.2% |
| CC1(c2ccc(O)cc2)CC(C)(c2ccc(O)cc2)C1 (configuration not stated) | 81% (active) | 93% (active) | 94.8% (active) | 32 | 82% (active) | 93.2% (active) | 67% | 91% (active) | 91.9% (active) | 41% | 87% (active) | 94.2% (active) | 87% (active) | 91% (active) | 95.2% (active) | 86% (active) | 89% (active) | 92.8% (active) |
| O=c1c(O)cc2c(O)oc3c(=O)c(O)c(O)c4c(O)oc1c2c43 | 58% | 96% (active) | 88.4% (active) | 23 | 93% (active) | 57.2% | 41% | 90% (active) | 67.2% | 12% | 90% (active) | 50.3% | 25% | 90% (active) | 85% (active) | 41% | 96% (active) | 66.2% |
| Fc1ccc(CSC(=S)Nc2cccc(C(F)(F)F)c2)cc1 | 10% | 99% (active) | 99.6% (active) | 9 | 100% (active) | 99.8% (active) | 12% | 100% (active) | 99.7% (active) | 3% | 99% (active) | 99.5% (active) | -2% | 100% (active) | 99.7% (active) | 7% | 99% (active) | 99.5% (active) |
| O/N=C(/Cc1nc2cc(Cl)c(Cl)cc2nc1C/C(=N/O)c1ccncc1)c1ccncc1 | 5% | 65% | 82.2% (active) | 11 | 77% (active) | 87.6% (active) | 4% | 55% | 79% (active) | 6% | 68% | 84.5% (active) | 5% | 77% (active) | 74% (active) | 1% | 47% | 89.5% (active) |
| CC(C)(C)c1cc(C(c2cc3c(cc2O)OCO3)N2CCOCC2)cc(C(C)(C)C)c1O (configuration not stated) | 87% (active) | 95% (active) | 69.9% | 59 | 97% (active) | 64.6% | 99% (active) | 95% (active) | 72.2% (active) | 52% | 96% (active) | 57.7% | 68% | 96% (active) | 63% | 69% | 97% (active) | 7.8% |
| Cc1ccc(-c2c3nc(c(-c4ccc(C)cc4)c4ccc([nH]4)c(-c4ccc(C)cc4)c4nc(c(-c5ccncc5)c5ccc2[nH]5)C=C4)C=C3)cc1.Cc1ccc(-c2c3nc(c(-c4ccc(C)cc4)c4ccc([nH]4)c(-c4ccc(C)cc4)c4nc(c(-c5ccncc5)c5ccc2[nH]5)C=C4)C=C3)cc1.O=S(=O)([O-])C(F)(F)F.[Pt+2].c1ccc([PH+](CCC[PH+](c2ccccc2)c2ccccc2)c2ccccc2)cc1 | 19% | 62% | 48.8% | 13 | 42% | 36.8% | 13% | 71% (active) | 50.4% | 3% | 45% | -44.6% | 10% | 63% | 38.8% | 14% | 60% | 68.5% |
| O=P1(N2CCCCC2)N(Cc2ccc(Cl)cc2)CCCN1Cc1ccc(Cl)cc1 | 59% | 96% (active) | 82% (active) | 65 | 97% (active) | 51.5% | 11% | 97% (active) | 29.1% | 31% | 96% (active) | 63.2% | 49% | 96% (active) | 6.75% | 69% | 90% (active) | 76.8% (active) |
| O=[N+]([O-])c1ccccc1N=Nc1c(O)[nH]c2ccc(S(=O)(=O)O)cc12 | 73% (active) | 96% (active) | 97.7% (active) | 36 | 87% (active) | 97.8% (active) | 68% | 93% (active) | 95.9% (active) | 85% (active) | 94% (active) | 95.6% (active) | 87% (active) | 97% (active) | 97.8% (active) | 90% (active) | 98% (active) | 98.4% (active) |
| C/C(=N\N(C)C(=S)Nc1ccccc1)c1ccccn1 | -2% | 11% | 93.5% (active) | -4 | 9% | 63.2% | -6% | 22% | 71.7% (active) | -5% | -18% | 54.9% | -12% | 36% | 82% (active) | -10% | 65% | 61.8% |
| CCCCc1ccc2nc(C)cc(N=[N+]=[N-])c2c1 | 2% | 98% (active) | 89.7% (active) | -14 | 90% (active) | 99% (active) | -6% | 96% (active) | 94.8% (active) | -14% | 48% | 94.7% (active) | -9% | 92% (active) | 97.2% (active) | -2% | 98% (active) | 96.3% (active) |
| CC(C)c1ccc(CN(CCO)Cc2ccc(C(C)C)cc2)cc1 | 7% | 84% (active) | 97.2% (active) | 3 | 88% (active) | 75.6% (active) | 6% | 95% (active) | 97.1% (active) | 7% | 87% (active) | 77.3% (active) | 7% | 97% (active) | 98.6% (active) | 8% | 91% (active) | 81.8% (active) |
| c1csc(-c2nccc3c2[nH]c2ccccc23)c1 | -18% | 92% (active) | 88% (active) | -17 | 94% (active) | 92.8% (active) | -29% | 95% (active) | 90.2% (active) | -13% | 83% (active) | 91% (active) | -42% | 97% (active) | 91.3% (active) | -19% | 94% (active) | 86.7% (active) |
| N#CC1(C#N)C(C#N)(C#N)C12CCCC2 | 5% | 50% | 38.9% | 4 | 54% | 21.4% | 4% | 66% | 74% (active) | 1% | 30% | 16.9% | 4% | 81% (active) | 12.4% | 5% | 91% (active) | 67.3% |
| COc1ccc2c(ccc[n+]2CC(=O)c2ccc(-c3ccccc3)cc2)c1 | -24% | 5% | 13.1% | -5 | -1% | 14.8% | -20% | 24% | 2.75% | -2% | 5% | -12.8% | 3% | 8% | -2.75% | -3% | 12% | 40% |
| O=C1c2ccccc2-c2ccc(N3C(=O)C4CCCCC4C3=O)cc21 (configuration not stated) | -5% | 95% (active) | -31.3% | -4 | 96% (active) | 5.4% | -4% | 96% (active) | -9.15% | -8% | 95% (active) | -36.8% | 41% | 95% (active) | 74.9% (active) | -4% | 94% (active) | -26.2% |
| CCOC(=O)CC1=NC(=Nc2cc(Cl)ccc2Cl)SC1 | 21% | 66% | 64.5% | 23 | 56% | 40.8% | 22% | 69% | 79.6% (active) | 24% | 30% | 25.7% | 29% | 82% (active) | 77.2% (active) | 38% | 75% (active) | 66.5% |
